Compounds with a hit are over-represented: about 2.9% of the library has one in this group of screens.
SNCA expr inh = reduces expression of the alpha-synuclein gene; HEK-293 SNCA-luciferase knock-in, luminescence, 24 h; Potency, µM (doses to about 57.2 µM), inactives show top-dose activity change, negative = inhibition, hits mostly inhibitors; actives 0.17% (n = 140,000); AID 1671194;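 note: potency is the fitted concentration of half-maximal effect; plate controls were DMSO cells for no effect and cell-free wells for full effect; nearly all actives have a fitted effect of over 45% in size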
HEK293 viab = counter-screen for SNCA expression inhibitors: cell viability. HEK-293-SNCA-luc viability, GF-AFC fluorescence, 24 h. Potency, µM (doses to about 57.1 µM), inactives show top-dose activity change, negative = cytotoxicity, usual class: cytotoxic. actives 0.12% (n = 150,000). AID 1671193;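 note: potency is the fitted concentration of half-maximal effect; 0% = DMSO-treated cells and -100% = medium-only wells without cells; nearly all actives have a fitted effect of over 30% in size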
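HEK-293-SNCA-luc cells (1500/well) plated 24 h, then exposed 24 h to a dilution series; GF-AFC added 30 min at 37C, fluorescence 405/540 nm; normalised to medium-only and DMSO wells, Hill fit.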
IP6K1 inhibitor = IP6K1 kinase inhibition | IP6K1 kinase, ADP-Glo luminescence, 2 h; stronger effect = lower value | AID 1645851 | Q92551 | actives 0.81% (n = 140,000) | activity change, % (series mostly up to about 58 µM); in the data active = activity change below about -25%; note: % is set by controls: 0 for no effect and ±100 for the full control effect
Target sequence (Q92551 whole entry, looked up): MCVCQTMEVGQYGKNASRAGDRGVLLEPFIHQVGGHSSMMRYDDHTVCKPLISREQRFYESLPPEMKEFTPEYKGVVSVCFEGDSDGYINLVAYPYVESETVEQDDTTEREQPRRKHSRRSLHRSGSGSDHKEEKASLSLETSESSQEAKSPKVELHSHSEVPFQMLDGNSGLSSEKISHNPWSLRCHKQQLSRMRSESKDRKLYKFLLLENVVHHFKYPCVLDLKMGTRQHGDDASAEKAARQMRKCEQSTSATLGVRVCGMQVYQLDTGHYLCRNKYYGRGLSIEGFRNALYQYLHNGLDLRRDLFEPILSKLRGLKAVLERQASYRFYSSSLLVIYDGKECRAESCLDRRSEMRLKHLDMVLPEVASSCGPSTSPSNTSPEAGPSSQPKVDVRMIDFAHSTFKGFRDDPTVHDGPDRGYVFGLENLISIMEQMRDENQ
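ADP-Glo luminescence measures ADP made by human IP6K1 during a 2 h RT reaction with ATP/IP6 (mix at 1.3 mM/130 uM); top library doses 57.5 and 19.1 uM final.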
KDM5B inhibitor = blocks human KDM5B histone demethylase activity | Potency, µM (doses to about 57.7 µM), actives largely listed as inhibitors | actives 2.6% (n = 220,000) | Q9UGL1 | KDM5B demethylase, FDH-coupled NADH fluorescence (FDH is formaldehyde dehydrogenase); note: potency is the fitted concentration of half-maximal effect; 0% is about no effect; nearly all actives have a fitted effect of over 70% in size
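Inhibition is measured as reduced NADH fluorescence generation from FDH coupling to formaldehyde release. Truncated KDM5BΔAP at 200 nM final acts on H3K4me3 peptide (12.5 µM in substrate mix) in pH 7.5 HEPES buffer with Tween-20, 30 min, room temperature.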
* = called active by the depositor; i = inactive; ? = inconclusive; . = no result given; ! = not confirmed by another sample; [ ] = another dose, or the depositor's remark. Unless noted, calls come from the whole dose curve; as a rule, active = well fitted curve in the direction sought with a large enough effect; inconclusive = small, poorly fitted or top-dose-only effect, or another doubt; inactive = no such curve, though single readings can be large; an effect the other way counts as inactive or inconclusive.

SMILES	SNCA expr inh	HEK293 viab	IP6K1 inhibitor	KDM5B inhibitor
O=C1COCC2(CN1Cc1cccc(OC(F)(F)F)c1)CN(c1ccccn1)C2	?	1%[87.6 µM]	4	?
Cc1cccc2c(C(=O)N3CCN(Cc4ccccc4)CC3)cc(-c3cccnc3)nc12	.	.	.	i
CCCCCCCCCCCCCC(=O)N[C@H](CO)[C@H](O)c1ccc([N+](=O)[O-])cc1	9.6µM*	-10%	.	.
O=C(Nc1cnc2ccccc2c1)c1cc(Cl)ccc1Cl	.	.	.	i
COc1ccc(C(=O)N2CCCN(c3cc(-c4ccc(C)c(C)c4)[nH]n3)CC2)cc1OC	-7%	-1%	-6	i
COc1ncc(-c2cc(C(=O)NCc3c(C)cc(C)[nH]c3=O)c3c(c2)N(C(C)C)CCO3)cn1	-27%	-7%	-10	i
CN1Cc2cccn2CC1CNC(=O)c1ccco1 (centres undefined)	5%	11%	-2	28µM*
COC(=O)CNC(=O)c1nc(-c2cccc(C(F)(F)F)c2)c2ccccn12	1%	6%	11	14µM*
c1ccc(CN2CCNc3cnc(Nc4ccc(N5CCOCC5)cc4)cc3C2)cc1	?	?	-9	?
COCCNC(=O)c1nc2c(o1)CCN(Cc1cccc(F)c1F)CC2	13%[87.6 µM]	3%[87.6 µM]	6	?
O=C(NCc1cc(F)ccc1F)c1cccnc1N1CC2CC(C1)[C@H]1CCCC(=O)N1C2 (some centres undefined)	6%	-12%	16	32µM*
COc1ccc(-c2noc([C@@H]3CCCN3C(=O)Cc3cccc(F)c3)n2)cc1OC	5%	-13%	-1	25µM*
CNC(=O)c1cc(-c2ccccc2C)cc2c1OCCN2Cc1cccnc1	4%[87.6 µM]	-12%[87.6 µM]	4	?
O=C(NCc1ccccc1)c1nc2c(o1)CCN(Cc1ccc(F)cc1)CC2	-5%[87.6 µM]	-5%[87.6 µM]	5	i
CC(=O)N1CCOc2ccc(CCC(=O)NC(C)Cn3ccc(C)n3)cc2C1 (centres undefined)	20µM*	2%[12.5 µM]	17	i
C=CCNC(=O)N[C@H]1[C@H](O)[C@@H](N2CCCCC2)[C@@H]2OC[C@H]1O2	31%[87.6 µM]	1%[87.6 µM]	11	i
COCCN1Cc2ccc(NCc3ccccc3)nc2C(C)(C(=O)NC2CCOCC2)C1 (centres undefined)	2%[87.6 µM]	1%[87.6 µM]	10	11µM*
CCS(=O)(=O)Nc1ccc(C(=O)N2CCN(C(C)=O)CC(O)C2)cc1 (centres undefined)	9%	8%	-5	i
O=C(Nc1ccc(Cl)cc1)c1nc2c(o1)CCN(Cc1ccccc1)CC2	0%[87.6 µM]	-16%[87.6 µM]	6	32µM*
COc1ccccc1C(=O)N1CCC2(CC1)CN(c1ncccn1)CC2CO (centres undefined)	8%	7%	5	25µM*
O=C(O)COCCN1CCN(C(c2ccccc2)c2ccc(Cl)cc2)CC1 (centres undefined)	-12%	-3%	10	.
O=c1cc(N2CCOCC2)oc2c(-c3ccccc3F)nccc12	-3%[87.6 µM]	?	-21	?
CNC(=O)c1cc(Nc2cccc(N(C)C)c2)cc2c1OCCN2Cc1cccnc1	6%[87.6 µM]	7%[87.6 µM]	-19	?
C[C@]1(CO)[C@H]2Cc3sc(NC(=O)c4ccc(F)cc4)nc3[C@@H](CC(=O)Nc3ccccc3)[C@]2(C)CC[C@H]1O	100%	2%	-8	32µM*
O=C1c2c(-c3nc(-c4ccsc4)no3)nnn2CCN1CCOc1ccc(F)cc1	11%	24%[12.5 µM]	16	i
SMILES	SNCA expr inh	HEK293 viab	IP6K1 inhibitor	KDM5B inhibitor
CNC(C)c1ccncc1 (centres undefined)	-19%[87.6 µM]	-12%[87.6 µM]	-1	16µM*
Cc1noc(C)c1C(=O)N1CCC2(CC1)c1[nH]c3ccccc3c1CCN2C	21%	5%[12.5 µM]	3	?
O=C(Nc1ccncn1)[C@@H]1C[C@@H](c2ccc(F)cc2)N(CCOc2ccccc2)C1	-23%[87.6 µM]	-9%[87.6 µM]	2	35µM*
CCN1CCN(Cc2ccc(NC(=O)c3ccc(C)c(NC(=O)c4cncc(-c5cccs5)c4)c3)cc2C(F)(F)F)CC1	.	?	-5	.
Cc1noc(C)c1-c1cnc(Nc2ccc(CN3CCN(C)CC3)cc2)c2c1CCO2	61%[87.6 µM]	-13%[87.6 µM]	10	25µM*
O=c1ccc(N2CCC(NS(=O)(=O)c3ccc(Cl)s3)CC2)nn1CC1CC1	-31%	-5%	-2	14µM*
CCN(CC)S(=O)(=O)c1ccc(C)c([N+](=O)[O-])c1	.	.	.	i
COc1ccc(CCNC(=O)c2cc([N+](=O)[O-])cc([N+](=O)[O-])c2)cc1OC	.	.	.	i
Cc1ccc2c(C(=O)N3CCOCC3)cc(NC(=O)C(C)C)cc2n1	4%	6%	16	22µM*
CCOc1ccccc1CNC(=O)c1c(C)noc1-c1ccc2c(c1)OCO2	-8%	19%	2	28µM*
O=C(O)Cn1ccc2cc(OCCc3cccc(-c4ccc(Cl)cc4)c3)cnc21	?	7%[87.6 µM]	-8	35µM*
Cc1cn2nc(C(=O)Nc3ccc(F)c(C)c3)cc2c(N2CCSCC2)n1	-15%	-17%	-5	32µM*
CCc1nc2nccc(-c3ccc4c(c3)OCCCO4)n2n1	19%	-1%	4	28µM*
CN(C)C1CCN(c2nccc(C3(c4ccccc4Cl)CCNCC3)n2)C1 (centres undefined)	47%	-27%	3	28µM*
O=[S+]1([O-])NC2(CCN(Cc3cccs3)CC2)COc2ccccc21	-10%	-4%	16	?
COc1ccc(C23CC4CC(CC(C(N)=O)(C4)C2)C3)cc1	.	.	.	i
CCCOc1ccc(NC(=O)C(C)Oc2ccccc2OC)c2cccnc12 (centres undefined)	.	.	.	i
Cc1cc(C)c(CNC(=O)c2cc(-c3cnn(C)c3)cc3c2OCCN3C(C)C)c(=O)[nH]1	17%[87.6 µM]	-13%[87.6 µM]	-21	28µM*
CNC(=O)[C@@H]1C[C@@H](n2cc(CNC(=O)Cc3ccc(F)cc3)nn2)CN1	-28%	5%	7	i
COCCNc1ccc(-c2noc([C@@H]3CCCN3Cc3ccccc3F)n2)cn1	-7%[87.6 µM]	-4%[87.6 µM]	-13	?
Cc1ccc(NC(=O)CCc2nc3cccnc3n2-c2ccccc2)cc1Cl	5%	-11%	22	i
CCCNC(=O)Cc1csc2nc(C)c(-c3cc(C)n(-c4cc(Cl)ccc4C)n3)c(=O)n12	12%	-1%	15	28µM*
Cc1ccccc1CC(=O)NCc1nnc2c(-c3nc(C(C)C)no3)cccn12	2%	24%	-5	22µM*
